The target in this assay is Cellular tumor antigen p53 (Homo sapiens) (UniProt P04637). Nature of the assay: Primary qHTS for small molecule compounds that upregulate eGFP-tagged delta133p53alpha (in N-terminal) cells. (AID 2060322). Also: nearly all actives have a fitted effect of over 75% in size.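 As to activation: series mostly up to about 56 µM; 0% = DMSO vehicle and 100% = reference activator.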 As to conditions: NCI-H358 eGFP-delta133p53alpha fluorescence, 24 h; activation: active compounds read high. The essentials:
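NCI-H358 cells pre-induced 24 h with 10 ng/ml doxycycline to express N-terminal eGFP-delta133p53alpha, then dosed 24 h at 37C without doxycycline; fixed, Hoechst-stained, GFP intensity by laser scanning cytometry, normalized to DMSO (0%) and 57.5 uM 5-azacytidine (100%).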

Inconclusive results are not listed. Unmarked numbers belong to inactive results. The source made the active and inactive calls. Calls follow the shape of the dose curve; as a rule, active = well fitted activation curve with a large enough effect; inconclusive = small, poorly fitted or top-dose-only effect; inactive = no such curve, though single readings can be large or run the other way.
Potency is read from the fitted curve at half-maximal effect.

Cellular tumor antigen p53 (Homo sapiens), sequence (P04637 whole entry, looked up): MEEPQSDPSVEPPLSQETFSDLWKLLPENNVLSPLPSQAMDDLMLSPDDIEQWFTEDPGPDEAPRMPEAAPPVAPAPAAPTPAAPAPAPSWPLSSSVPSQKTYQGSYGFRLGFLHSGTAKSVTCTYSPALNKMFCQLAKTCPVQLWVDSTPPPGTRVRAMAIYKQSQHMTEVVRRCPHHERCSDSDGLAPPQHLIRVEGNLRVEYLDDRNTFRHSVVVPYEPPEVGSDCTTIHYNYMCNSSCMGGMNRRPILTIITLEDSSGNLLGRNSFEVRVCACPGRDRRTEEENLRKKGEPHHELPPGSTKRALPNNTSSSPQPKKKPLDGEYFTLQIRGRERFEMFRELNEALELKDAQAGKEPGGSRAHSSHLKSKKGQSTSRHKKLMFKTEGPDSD

Turning to `COc1ccccc1N1CCN(CCCCNC(=O)c2ccc(-c3ccc(C(C)=O)cc3)cc2)CC1`, the activation was -10.9%.
Take `CC(=O)[C@@]1(O)CC[C@H]2[C@@H]3C[C@H](C)C4=CC(=O)C=C[C@]4(C)[C@@]3(F)[C@@H](O)C[C@@]21C`: the activation is -11.7%.
With `O=[N+]([O-])c1ccc(/C=N\O)o1`, the activation is 11.9%.
Take `CC(=O)Nc1c(I)cc(I)c(C(=O)O)c1I`: the activation was -3.95%.
In the case of `COc1cccc2c1C(=O)c1c(O)c3c(c(O)c1C2=O)C[C@@](O)(C(=O)CO)C[C@H]3O[C@H]1C[C@H](N)[C@H](O)[C@H](C)O1`, the activation is -35.6%.
`CC(C)(C)NC[C@H](O)COc1cccc2c1CCCC2=O`: the activation is 8.47%.
Regarding `CC[C@H](CC[C@@H](C)[C@H]1CC[C@H]2[C@@H]3CC=C4C[C@@H](O)CC[C@]4(C)[C@@H]3CC[C@]12C)C(C)C`, the activation was -21.3%.
Take `COCc1c(C(C)C)nc(C(C)C)c(/C=C/[C@@H](O)C[C@@H](O)CC(=O)O)c1-c1ccc(F)cc1`: the activation is 27.7%.
Regarding `O=C1NC(=O)C(=Cc2ccc3c(c2)OC(F)(F)O3)S1`, the activation was 27.2%.
In the case of `CC(C)(C)CC(C)(C)c1ccc(O)c(-n2nc3ccccc3n2)c1`, the activation is -0.565%.
Regarding `COc1cc(C)c(Cc2cnc(N)nc2N)cc1OC`, the activation is -6.69%.
Take `CCC(=O)Nc1ccc(O)cc1`: the activation is -18.6%.
As to `Cc1c(Cn2ccnc2)c2ccccc2n1CCC(=O)O`, the activation was -8.47%.
Turning to `[O-][n+]1cccc(CO)c1`, the activation was 20.1%.
For `CCCCOC(=O)c1ccc(N)cc1`, the activation was 19.8%.
For `Cc1cc(C)c(NC(=O)CN(CC(=O)O)CC(=O)O)c(C)c1Br`, the activation was -11.9%.
On to `CC(C)(c1ccc(O)cc1)c1ccc(O)cc1`, for which the activation was -17.5%.
Turning to `CC(C)CN(C[C@@H](O)[C@H](Cc1ccccc1)NC(=O)O[C@H]1CO[C@H]2OCC[C@H]21)S(=O)(=O)c1ccc(N)cc1`, the activation is 22.9%.
On the same count and under the same terms, then `CCCC(=O)OCOC(=O)C1=C(C)NC(C)=C(C(=O)OC)C1c1cccc(Cl)c1Cl` (stereo unspecified), with -26.6%; and `O=S(=O)(O)c1ccc(O)cc1`, with 5.08%; and `CC[C@H]1OC(=O)[C@H](C)[C@@H](O[C@H]2C[C@@](C)(OC)[C@@H](O)[C@H](C)O2)[C@H](C)[C@@H](O[C@@H]2O[C@H](C)C[C@H](N(C)C)[C@@H]2O)[C@](C)(O)C[C@@H](C)CN(C)[C@H](C)[C@@H](O)[C@]1(C)O`, with 2.23%.
Consider `O=C1CC2(CCCC2)CC(=O)N1CCNCC1COc2ccccc2O1` (stereo unspecified), for which the activation was -5.86%.
Still for that read-out and setting: next, `N[C@@H](CSCCCO)C(=O)O`: -10%.
`O=C(CCc1ccc(O)cc1)c1c(O)cc(O)cc1O[C@@H]1O[C@H](CO)[C@H](O)[C@H](O)[C@H]1O`: the activation was 1.26%.
For `C1N2CN3CN1CN(C2)C3`, the Potency was 27.6 µM (active).
For the molecule `C=C1C[C@@]2(O)O[C@@]3(C[C@H]2C(C)C)[C@H](C)CC[C@H]13`, the activation is 18.1%.
As to `[O-][n+]1ccccc1SSc1cccc[n+]1[O-]`, the Potency is 0.379 µM (active).
For the molecule `Cc1cn([C@H]2C[C@H](F)[C@@H](CO)O2)c(=O)[nH]c1=O`, the activation was 0.837%.
In the case of `Cc1ncc(CO)c(CO)c1O`, the activation was -24.3%.
Take `COc1ccc(-c2coc3cc(O)ccc3c2=O)cc1`: the activation is -10.4%.
Turning to `NS(=O)(=O)c1cc(-c2nn[nH]n2)c(NCc2cccs2)cc1Cl`, the activation is 5.02%.

The values above are taken from PubChem BioAssay (NCATS).
